Assay results: PubChem BioAssay
Inconclusive results are not listed. Calls of active or inactive are those of the source.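 The calls were made as follows, unless noted: active = aptamer binding inhibition above 30%, about 3 SD of noise from non-fluorescent compounds; inactive = inhibition at or below 30%.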

Tests used:
[1] = yeast TOR pathway RPL19A-GFP modulators, primary screen, cell-based, S. cerevisiae, multiplex flow cytometry (AID 1862; in the data active = percent of DMSO control GFP below about 86%;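 also: lower values mimic rapamycin by blocking the RPL19A rise seen in DMSO cells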); conditions: S. cerevisiae RPL19A-GFP strain, flow cytometry fluorescence, 3 h; at 10 µM; stronger effect = lower value
[2] = modulators of MEP2-GFP levels in yeast, primary screen, S. cerevisiae, multiplex flow cytometry (AID 1867;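 active = GFP response, as percent of the DMSO control, above the screen-wide mean plus 3 SD, about 139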;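 also: median GFP channel fluorescence of barcode-gated MEP2-GFP cells measured by flow cytometry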); conditions: S. cerevisiae MEP2-GFP strain, 3 h, at 10 µM, stronger effect = higher value, 100% means same as DMSO wells
[3] = modulators of CIT2-GFP expression in yeast, primary screen, S. cerevisiae, GFP fusion, multiplex flow cytometry (AID 1870;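 active = percent response above a set limit, the screen-wide mean plus 3 SD, cut at about 130% in these data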;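 also: barcoded CIT2-GFP strain pooled with four other GFP strains with rapamycin as positive control; median GFP fluorescence per well over plate mean of DMSO wells so 100% = DMSO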); conditions: 3 h, at 10 µM, stronger effect = higher value
[4] = modulators of LAP4-GFP expression in yeast, primary screen, S. cerevisiae, multiplex flow cytometry (AID 1873;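 active = GFP signal, as percent of the solvent control, above the screen mean plus 3 SD, about 149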); conditions: 3 h, at 10 µM, stronger effect = higher value
[5] = modulators of AGP1-GFP expression in yeast TOR pathway, primary screen, cell-based, multiplex flow cytometry, S. cerevisiae (AID 1887;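 active = GFP signal above the screen-wide mean plus 3 SD, that is over about 124.5% of the solvent control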;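 also: AGP1-GFP fusion strain of S. cerevisiae within a five-strain barcoded multiplex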); conditions: 3 h, at 10 µM, stronger effect = higher value
[6] = inhibitors of CD8+ T cell-vesicle binding, pilot screen, LFA-1/ICAM-1 modulator project, MLPCN validation set, flow cytometry (AID 2523;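 active = response below a set limit, under 55% cells CD8-positive and vesicle-bound, and CD8 cells' 90th-percentile brightness under 279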;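 as to vesicle binding response: mean PE anti-B7-1 fluorescence of CD8+ cells relative to row control; 100% = QL9-loaded vesicles with DMSO vehicle in the same plate row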); conditions: 2C mouse CD8+ T cells, at 7 µM, stronger effect = lower value; double positive events: measured here: CD8+/vesicle+ event percentage
[7] = target: Integrin beta-1 (Homo sapiens) + Integrin alpha-4 (Homo sapiens) (UniProt P13612+P05556); test: inhibition of HUTS-21 binding to VLA-4, pilot screen, VLA-4 allosteric modulator project, U937 cells, HUTS-21 mAb, flow cytometry, validation set (AID 2674;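 active = inhibition above 50%, about 3 SD of the validation set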;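 also: antibody binding induced by the VLA-4 ligand LDV present at three times its Kd; 0% = LDV ligand with antibody and no compound and 100% = antibody without LDV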); conditions: HUTS-21 LIBS mAb binding, at 6.7 µM, stronger effect = higher value, binding induced by LDV ligand
Sequence of Integrin beta-1 (Homo sapiens) + Integrin alpha-4 (Homo sapiens) (P05556 whole entry, looked up): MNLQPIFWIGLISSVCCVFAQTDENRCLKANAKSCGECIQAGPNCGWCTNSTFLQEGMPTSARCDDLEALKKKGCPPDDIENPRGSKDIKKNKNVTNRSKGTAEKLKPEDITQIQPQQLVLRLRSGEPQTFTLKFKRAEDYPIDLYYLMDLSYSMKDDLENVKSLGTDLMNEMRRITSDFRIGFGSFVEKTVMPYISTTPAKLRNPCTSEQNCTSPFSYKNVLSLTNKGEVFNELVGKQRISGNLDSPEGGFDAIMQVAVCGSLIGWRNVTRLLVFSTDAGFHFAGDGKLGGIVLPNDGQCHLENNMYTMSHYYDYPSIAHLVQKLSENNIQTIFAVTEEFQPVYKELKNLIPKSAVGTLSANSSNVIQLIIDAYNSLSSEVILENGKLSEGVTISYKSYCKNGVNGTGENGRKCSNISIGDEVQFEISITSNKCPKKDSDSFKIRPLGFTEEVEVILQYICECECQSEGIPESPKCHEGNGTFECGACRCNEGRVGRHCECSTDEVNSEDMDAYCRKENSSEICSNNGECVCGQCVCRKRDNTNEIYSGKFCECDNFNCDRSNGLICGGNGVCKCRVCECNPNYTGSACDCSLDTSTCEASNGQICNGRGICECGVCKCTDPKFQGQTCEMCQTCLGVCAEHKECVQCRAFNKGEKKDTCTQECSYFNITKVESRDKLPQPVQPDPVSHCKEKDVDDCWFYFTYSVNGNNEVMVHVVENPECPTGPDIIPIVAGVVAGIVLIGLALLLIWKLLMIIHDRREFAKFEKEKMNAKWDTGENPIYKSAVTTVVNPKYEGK
Sequence of Integrin beta-1 (Homo sapiens) + Integrin alpha-4 (Homo sapiens) (P13612 whole entry, looked up): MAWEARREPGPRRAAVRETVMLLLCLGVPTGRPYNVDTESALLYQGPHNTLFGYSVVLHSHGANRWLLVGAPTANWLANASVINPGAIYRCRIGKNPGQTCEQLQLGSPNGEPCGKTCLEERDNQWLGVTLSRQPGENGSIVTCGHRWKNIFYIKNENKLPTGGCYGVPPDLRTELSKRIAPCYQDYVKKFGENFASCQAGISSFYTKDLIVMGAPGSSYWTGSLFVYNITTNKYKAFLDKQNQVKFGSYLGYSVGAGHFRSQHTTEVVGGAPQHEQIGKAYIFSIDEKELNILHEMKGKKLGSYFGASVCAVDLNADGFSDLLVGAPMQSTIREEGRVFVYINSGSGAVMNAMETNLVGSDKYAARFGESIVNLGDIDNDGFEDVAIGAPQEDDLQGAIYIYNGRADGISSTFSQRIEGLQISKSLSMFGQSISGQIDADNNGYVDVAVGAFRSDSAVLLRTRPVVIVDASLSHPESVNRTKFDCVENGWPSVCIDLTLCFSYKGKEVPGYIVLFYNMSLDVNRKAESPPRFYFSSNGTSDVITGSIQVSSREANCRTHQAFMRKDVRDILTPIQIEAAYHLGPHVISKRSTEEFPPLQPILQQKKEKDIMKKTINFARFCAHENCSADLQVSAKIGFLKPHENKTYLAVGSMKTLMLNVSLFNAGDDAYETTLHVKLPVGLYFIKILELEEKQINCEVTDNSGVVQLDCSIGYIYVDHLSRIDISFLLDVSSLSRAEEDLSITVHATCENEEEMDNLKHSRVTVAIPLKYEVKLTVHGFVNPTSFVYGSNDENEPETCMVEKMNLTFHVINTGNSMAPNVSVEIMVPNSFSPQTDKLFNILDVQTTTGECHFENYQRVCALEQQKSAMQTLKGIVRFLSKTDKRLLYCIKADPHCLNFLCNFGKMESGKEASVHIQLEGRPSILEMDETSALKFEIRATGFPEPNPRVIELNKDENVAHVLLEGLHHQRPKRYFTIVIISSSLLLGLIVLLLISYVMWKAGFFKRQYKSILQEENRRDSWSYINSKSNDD

[8] = superoxide lowering in aged yeast cells, pilot screen, validation compound set (AID 2706;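 active = superoxide response below 65% of plate, a cut near 3 SD across the whole screen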;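 also: yeast exposed to compound for one week at 30 degrees C before staining; 100% = mean of all compound wells on the same plate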); conditions: S. cerevisiae aging, superoxide DHE fluorescence; at 10 µM; stronger effect = lower value
[9] = target: Beta-adrenergic receptor kinase 1 (Homo sapiens) (UniProt P25098); test: GRK2 binders displacing RNA aptamer, biochemical, validation, human GRK2, bead flow cytometry (AID 488806); conditions: bead-bound GRK2, FAM-aptamer displacement, at 10 µM, stronger effect = higher value
Sequence of Beta-adrenergic receptor kinase 1 (Homo sapiens) (P25098 whole entry, looked up): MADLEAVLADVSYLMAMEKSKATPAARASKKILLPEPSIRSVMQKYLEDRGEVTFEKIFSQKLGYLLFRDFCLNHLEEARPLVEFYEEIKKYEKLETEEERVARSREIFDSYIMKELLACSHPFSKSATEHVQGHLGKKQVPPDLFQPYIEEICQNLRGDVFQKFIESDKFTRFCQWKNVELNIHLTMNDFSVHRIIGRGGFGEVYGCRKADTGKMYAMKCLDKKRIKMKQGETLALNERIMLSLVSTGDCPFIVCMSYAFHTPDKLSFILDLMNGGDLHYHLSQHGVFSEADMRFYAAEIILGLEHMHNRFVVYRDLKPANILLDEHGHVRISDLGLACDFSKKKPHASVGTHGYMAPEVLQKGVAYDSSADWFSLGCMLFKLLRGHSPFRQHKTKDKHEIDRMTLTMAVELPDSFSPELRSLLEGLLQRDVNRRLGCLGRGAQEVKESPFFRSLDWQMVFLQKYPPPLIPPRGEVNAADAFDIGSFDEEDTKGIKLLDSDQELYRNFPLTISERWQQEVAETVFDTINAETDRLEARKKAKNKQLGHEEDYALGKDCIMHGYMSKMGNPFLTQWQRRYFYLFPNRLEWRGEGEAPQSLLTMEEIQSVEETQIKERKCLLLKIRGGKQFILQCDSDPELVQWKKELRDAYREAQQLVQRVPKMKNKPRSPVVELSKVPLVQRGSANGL

[10] = target: Beta-2 adrenergic receptor (Homo sapiens) (UniProt P07550); test: beta2AR agonists driving receptor internalization, pilot screen, cell-based, FAP fluorogen, flow cytometry, validation set (AID 504459;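 active = percent response above 42, roughly 3 SD of non-fluorescent test compounds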;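 also: agonist-driven loss of surface beta2AR via internalization measured by FAP dye flow cytometry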); conditions: Am2.2-beta2AR cells, FAP surface receptor flow cytometry; at 10 µM; stronger effect = higher value
Sequence of Beta-2 adrenergic receptor (Homo sapiens) (P07550 whole entry, looked up): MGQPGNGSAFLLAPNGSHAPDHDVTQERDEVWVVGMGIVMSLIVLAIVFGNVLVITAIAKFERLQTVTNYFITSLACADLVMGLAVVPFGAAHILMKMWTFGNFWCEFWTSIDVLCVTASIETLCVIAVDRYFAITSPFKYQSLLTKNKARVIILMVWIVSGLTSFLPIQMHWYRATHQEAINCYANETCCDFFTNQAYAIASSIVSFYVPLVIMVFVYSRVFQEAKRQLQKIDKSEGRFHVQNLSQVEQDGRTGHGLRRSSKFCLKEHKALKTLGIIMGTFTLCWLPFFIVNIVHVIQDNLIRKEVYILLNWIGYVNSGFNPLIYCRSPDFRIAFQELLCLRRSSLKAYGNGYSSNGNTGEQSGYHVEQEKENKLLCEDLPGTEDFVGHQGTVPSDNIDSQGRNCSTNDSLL

[11] = target: AP-2 complex subunit beta (Homo sapiens) (UniProt P63010); test: inhibitors of arrestin peptide binding to AP2, pilot screen, biochemical, validation set, GST-AP2 beads, flow cytometry (AID 504541;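 active = inhibition above 54%, about 3 SD of non-fluorescent compounds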;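 also: AP2 carries R879A mutation and is captured from E. coli lysate; bead-bound FITC arrestin peptide fluorescence measuring arrestin peptide binding to AP2; 0% = DMSO wells and 100% = excess unlabeled arrestin peptide control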); conditions: FITC arrestin peptide, at 10 µM, stronger effect = higher value, AP2 beta2 appendage fragment, R879A mutant
Sequence of AP-2 complex subunit beta (Homo sapiens) (P63010 whole entry, looked up, the tested form may be a part, one chain of several): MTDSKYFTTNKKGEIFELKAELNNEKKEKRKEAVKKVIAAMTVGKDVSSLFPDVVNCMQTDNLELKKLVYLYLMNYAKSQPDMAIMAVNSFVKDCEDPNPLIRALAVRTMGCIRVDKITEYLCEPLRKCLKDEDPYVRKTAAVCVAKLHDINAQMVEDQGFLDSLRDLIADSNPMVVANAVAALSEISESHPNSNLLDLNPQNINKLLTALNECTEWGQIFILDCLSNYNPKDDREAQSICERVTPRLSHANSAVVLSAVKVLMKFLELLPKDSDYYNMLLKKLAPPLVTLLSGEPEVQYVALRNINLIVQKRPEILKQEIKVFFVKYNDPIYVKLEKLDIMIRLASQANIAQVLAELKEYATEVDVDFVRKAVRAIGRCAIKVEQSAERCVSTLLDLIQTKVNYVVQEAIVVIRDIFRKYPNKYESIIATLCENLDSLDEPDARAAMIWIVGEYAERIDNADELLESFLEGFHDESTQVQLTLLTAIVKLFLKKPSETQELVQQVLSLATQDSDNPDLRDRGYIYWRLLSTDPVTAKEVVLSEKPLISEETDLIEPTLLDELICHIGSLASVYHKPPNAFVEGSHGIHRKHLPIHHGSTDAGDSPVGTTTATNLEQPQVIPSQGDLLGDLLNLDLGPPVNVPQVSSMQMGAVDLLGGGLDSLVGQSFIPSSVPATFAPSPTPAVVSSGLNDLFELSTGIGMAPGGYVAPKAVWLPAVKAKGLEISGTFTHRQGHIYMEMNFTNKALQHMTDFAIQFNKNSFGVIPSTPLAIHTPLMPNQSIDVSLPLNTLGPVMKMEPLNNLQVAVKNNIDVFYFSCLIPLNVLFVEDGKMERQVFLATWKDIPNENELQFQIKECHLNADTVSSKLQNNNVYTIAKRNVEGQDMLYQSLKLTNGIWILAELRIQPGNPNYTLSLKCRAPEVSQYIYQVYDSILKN

[12] = yeast V-ATPase proton transport modulators, S. cerevisiae, pHLuorin, HTS validation (AID 504600; in the data active = response above about 15%;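 also: plate controls were DMSO for no effect and reference compound for full effect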); conditions: S. cerevisiae pHLuorin cytosolic pH, at 10 µM, stronger effect = higher value
[13] = test system: anti-desmoglein-3 scFv antibody binding to human DSG3; test: inhibitors of anti-DSG3 scFv binding to DSG3, pilot screen, biochemical, validation compound set, bead-based, flow cytometry (AID 588368;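 active = binding below the plate cutoff, the plate median minus 3 SD, with a reading above zero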;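 also: signal is the median channel fluorescence of bead-bound GFP antibody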); conditions: Protein G beads, DSG3-Fc, scFv-GFP binding, at 10 µM, stronger effect = lower value
[14] = inhibitors of fungal efflux pumps CDR1, CDR2, MDR1, pilot screen, validation compound set, multiplex, phenotypic (AID 588506;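 active = efflux inhibition above 0.42, the validation set average plus 4 SD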;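 also: Nile Red retained in cells so higher fluorescence means more efflux inhibition; 0 = negative control wells and 1 = enniatin B 25 µM full block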); conditions: S. cerevisiae pump-expressing triplex, Nile Red efflux flow cytometry; at 10 µM; stronger effect = higher value; the pumps come from Candida albicans
[15] = target: ATP-binding cassette sub-family B member 6 (Homo sapiens) (UniProt Q9NP58); test: ABCB6 transporter inhibitors, pilot screen, K562-ABCB6 cells, flow cytometry, validation set (AID 588550;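 active = inhibition above the screen-wide mean plus 3 SD, about 51%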;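 also: 0% = DMSO wells and 100% = benzethonium chloride 70 µM positive control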); conditions: K562-ABCB6 porphyrin accumulation, 1 h, at 10 µM, stronger effect = higher value
Sequence of ATP-binding cassette sub-family B member 6 (Homo sapiens) (Q9NP58 whole entry, looked up): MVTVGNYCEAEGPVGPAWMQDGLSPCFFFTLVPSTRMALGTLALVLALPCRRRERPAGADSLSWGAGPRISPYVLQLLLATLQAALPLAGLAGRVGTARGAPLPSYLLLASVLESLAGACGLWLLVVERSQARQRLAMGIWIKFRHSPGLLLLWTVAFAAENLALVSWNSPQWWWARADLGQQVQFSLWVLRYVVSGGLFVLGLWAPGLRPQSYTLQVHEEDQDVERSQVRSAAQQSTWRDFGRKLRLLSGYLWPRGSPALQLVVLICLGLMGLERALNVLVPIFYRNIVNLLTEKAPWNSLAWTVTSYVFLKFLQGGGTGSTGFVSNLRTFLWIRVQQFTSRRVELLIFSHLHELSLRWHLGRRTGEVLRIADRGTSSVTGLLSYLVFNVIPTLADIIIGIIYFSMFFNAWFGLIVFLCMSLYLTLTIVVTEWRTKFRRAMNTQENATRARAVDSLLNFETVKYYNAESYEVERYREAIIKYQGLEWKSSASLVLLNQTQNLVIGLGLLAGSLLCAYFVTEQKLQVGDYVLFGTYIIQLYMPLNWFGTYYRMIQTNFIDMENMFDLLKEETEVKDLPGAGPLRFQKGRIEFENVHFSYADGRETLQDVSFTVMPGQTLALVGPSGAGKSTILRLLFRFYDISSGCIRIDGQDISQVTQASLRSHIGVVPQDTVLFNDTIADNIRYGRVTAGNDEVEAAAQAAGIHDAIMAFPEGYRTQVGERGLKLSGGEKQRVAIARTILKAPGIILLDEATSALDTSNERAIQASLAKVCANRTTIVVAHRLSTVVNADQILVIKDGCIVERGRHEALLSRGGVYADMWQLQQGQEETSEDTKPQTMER

[16] = promoters of myeloid differentiation in arrested cells, primary screen, cell-based, GFP/MAC1 double positive, flow cytometry, validation set (AID 588685;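 active = differentiation response of at least 50%, scaled between solvent and reference control, from cells with both markers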;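 also: compound exposure lasts four days before antibody staining and flow analysis; 0% = DMSO wells and 100% = 5 µM fulvestrant positive control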); conditions: ER-HoxA9 marrow cells, stronger effect = higher value, normalized: vehicle 0, fulvestrant 100

COc1ccc(C2C3CCCCC3(O)CCN2C(=O)c2cccs2)cc1 (stereo not drawn)
inactive: percent of DMSO control GFP [1] 102% | GFP response vs DMSO [2] 105% | percent response of DMSO control [3] 97% | GFP response vs DMSO [4] 107% | GFP response, % of DMSO [5] 107% | vesicle binding response [6] 376% | inhibition [7] -0.27% | superoxide response (% of plate) [8] 102% | aptamer binding inhibition [9] 4% | response [10] -26.4% | inhibition [11] -1.09% | response [12] -1.21% | binding (% of control) [13] 99% | efflux inhibition (fraction of control) [14] 0.12 | inhibition [15] -4% | differentiation response [16] -1.05%
61.4%: double positive events [6]

O=C1CCCN1C(=O)CCC(=O)N1CCCC1=O
inactive: percent of DMSO control GFP [1] 107% | GFP response vs DMSO [2] 95.1% | percent response of DMSO control [3] 109% | GFP response vs DMSO [4] 87.4% | GFP response, % of DMSO [5] 106% | vesicle binding response [6] 235% | inhibition [7] -11.9% | superoxide response (% of plate) [8] 96.9% | aptamer binding inhibition [9] 0% | response [10] -7.65% | inhibition [11] -9.79% | response [12] -1.12% | binding (% of control) [13] 95.6% | efflux inhibition (fraction of control) [14] -0.1 | inhibition [15] -2% | differentiation response [16] 2.2%
62.6%: double positive events [6]

Cc1ccc2nc(N=C(N)N)nc(C)c2c1
inactive: percent of DMSO control GFP [1] 111% | GFP response vs DMSO [2] 107% | percent response of DMSO control [3] 110% | GFP response vs DMSO [4] 114% | GFP response, % of DMSO [5] 118% | vesicle binding response [6] 124% | inhibition [7] -13.2% | superoxide response (% of plate) [8] 91.5% | aptamer binding inhibition [9] -1% | response [10] -5.11% | inhibition [11] 0.05% | response [12] 5.97% | binding (% of control) [13] 109% | efflux inhibition (fraction of control) [14] -0.02 | inhibition [15] 5% | differentiation response [16] -8.96%
58.7%: double positive events [6]

CC(C)C12CN3CC(C(C)C)(CN(C1)C31C(=O)Nc3ccccc31)C2=O (stereo not drawn)
inactive: percent of DMSO control GFP [1] 106% | GFP response vs DMSO [2] 98.7% | percent response of DMSO control [3] 99.7% | GFP response vs DMSO [4] 101% | GFP response, % of DMSO [5] 98% | vesicle binding response [6] 190% | inhibition [7] 1.59% | superoxide response (% of plate) [8] 110% | aptamer binding inhibition [9] 3% | response [10] 9.28% | inhibition [11] -3.03% | response [12] -0.51% | binding (% of control) [13] 103% | efflux inhibition (fraction of control) [14] 0 | inhibition [15] 8% | differentiation response [16] -11.9%
66.4%: double positive events [6]

Cc1ccnc2c1NC(=O)c1cccnc1N2C1CC1
66.5%: double positive events [6]
inactive: percent of DMSO control GFP [1] 102% | GFP response vs DMSO [2] 98.3% | percent response of DMSO control [3] 115% | GFP response vs DMSO [4] 98% | GFP response, % of DMSO [5] 99.4% | vesicle binding response [6] 295% | inhibition [7] 2.66% | superoxide response (% of plate) [8] 108% | aptamer binding inhibition [9] 4% | response [10] -1.22% | inhibition [11] -5.17% | response [12] 0.42% | binding (% of control) [13] 99.2% | efflux inhibition (fraction of control) [14] -0.17 | inhibition [15] 2% | differentiation response [16] 2.2%

O=C(O)CCCCCCNC(=O)c1cncc(O)c1
63.9%: double positive events [6]
inactive: percent of DMSO control GFP [1] 104% | GFP response vs DMSO [2] 107% | percent response of DMSO control [3] 105% | GFP response vs DMSO [4] 113% | GFP response, % of DMSO [5] 115% | vesicle binding response [6] 153% | inhibition [7] 13.4% | superoxide response (% of plate) [8] 112% | aptamer binding inhibition [9] 7% | response [10] -25.8% | inhibition [11] 12.7% | response [12] -3.09% | binding (% of control) [13] 97.3% | efflux inhibition (fraction of control) [14] 0 | inhibition [15] -5% | differentiation response [16] -4%

O=C1CN(O)C=C2N=c3ccccc3=C2N1c1ccc([N+](=O)[O-])cc1
inactive: percent of DMSO control GFP [1] 106% | GFP response vs DMSO [2] 108% | percent response of DMSO control [3] 107% | GFP response vs DMSO [4] 101% | GFP response, % of DMSO [5] 107% | vesicle binding response [6] 124% | inhibition [7] -17.2% | superoxide response (% of plate) [8] 106% | aptamer binding inhibition [9] 2% | response [10] -10.9% | inhibition [11] -5.08% | response [12] 1% | binding (% of control) [13] 100% | efflux inhibition (fraction of control) [14] -0.13 | inhibition [15] 19% | differentiation response [16] -3.11%
61.3%: double positive events [6]

O=C(COc1ccc2ccc(=O)oc2c1)c1ccccc1
inactive: percent of DMSO control GFP [1] 91.1% | GFP response vs DMSO [2] 130% | percent response of DMSO control [3] 102% | GFP response vs DMSO [4] 85.3% | GFP response, % of DMSO [5] 88.4% | vesicle binding response [6] 132% | inhibition [7] -8.09% | superoxide response (% of plate) [8] 98.8% | aptamer binding inhibition [9] 1% | response [10] -4.3% | inhibition [11] 14.3% | response [12] -1.1% | binding (% of control) [13] 97.6% | efflux inhibition (fraction of control) [14] 0.19 | inhibition [15] -10% | differentiation response [16] -0.82%
59.9%: double positive events [6]

COc1ccc(N2C(=O)[C@@H]3[C@H](C2=O)[C@H]2c4ccccc4C=CN2[C@@H]3C(C)=O)cc1
64.6%: double positive events [6]
inactive: percent of DMSO control GFP [1] 101% | GFP response vs DMSO [2] 104% | percent response of DMSO control [3] 96.5% | GFP response vs DMSO [4] 112% | GFP response, % of DMSO [5] 96.8% | vesicle binding response [6] 176% | inhibition [7] -27.9% | superoxide response (% of plate) [8] 98.7% | aptamer binding inhibition [9] 2% | response [10] -19.3% | inhibition [11] -12.3% | response [12] -3.65% | binding (% of control) [13] 107% | efflux inhibition (fraction of control) [14] -0.26 | inhibition [15] -6% | differentiation response [16] -3.11%
